Laboratory results as given in PubChem BioAssay (Tox21).
Results filed as inconclusive are left out. Active and inactive are the calls of the source. Unless noted, calls come from the whole dose curve; as a rule, active = well fitted curve in the direction sought with a large enough effect in the repeat runs; inconclusive = weak or mixed curves; inactive = no such curve, though single readings can be large; an effect the other way counts as inactive or inconclusive.

Experiments:
[1] = target: Thyrotropin receptor (Homo sapiens) (UniProt P16473); assay: qHTS assay to identify small molecule antagonists of the thyroid stimulating hormone receptor (TSHR) signaling pathway (AID 1259385; calls by dose curve; note: nearly all actives have a fitted effect of over 20% in size)
Sequence of Thyrotropin receptor (Homo sapiens) (P16473 whole entry, looked up): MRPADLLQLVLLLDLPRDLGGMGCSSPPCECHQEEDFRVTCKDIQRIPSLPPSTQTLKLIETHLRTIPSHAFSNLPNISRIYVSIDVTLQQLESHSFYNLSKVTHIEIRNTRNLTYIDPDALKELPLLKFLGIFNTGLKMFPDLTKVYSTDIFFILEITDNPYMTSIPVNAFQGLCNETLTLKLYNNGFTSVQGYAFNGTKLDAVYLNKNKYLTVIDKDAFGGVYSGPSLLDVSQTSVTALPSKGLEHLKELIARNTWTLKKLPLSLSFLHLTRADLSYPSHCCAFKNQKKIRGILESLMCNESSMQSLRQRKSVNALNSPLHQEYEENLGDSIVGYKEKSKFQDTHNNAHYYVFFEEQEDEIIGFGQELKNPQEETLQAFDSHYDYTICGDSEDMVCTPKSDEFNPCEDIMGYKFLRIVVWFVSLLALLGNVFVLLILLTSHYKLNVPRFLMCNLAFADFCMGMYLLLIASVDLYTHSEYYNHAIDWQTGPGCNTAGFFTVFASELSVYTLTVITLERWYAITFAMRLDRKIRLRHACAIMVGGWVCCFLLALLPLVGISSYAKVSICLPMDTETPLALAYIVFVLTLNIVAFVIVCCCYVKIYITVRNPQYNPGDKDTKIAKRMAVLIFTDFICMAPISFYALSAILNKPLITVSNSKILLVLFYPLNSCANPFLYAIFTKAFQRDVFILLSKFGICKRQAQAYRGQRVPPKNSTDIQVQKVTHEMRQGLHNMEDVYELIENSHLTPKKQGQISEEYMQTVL
In short: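 TSHR-HEK293 cells were plated and held 18 h at 37C/5% CO2, then given compound plus Ro20-1724 and stimulated with TSH at 1.5 ng/mL final. After 30 min at room temperature, cAMP was detected with cAMP-d2/anti-cAMP-cryptate (1 h) by fluorescence.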

[2] = qHTS assay to identify small molecule agonists of the estrogen receptor alpha (ER-alpha) signaling pathway in the presence of an antagonist - cell viability counter screen (AID 1259386);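 note: series mostly up to about 92 µM; cells exposed to compounds for 22 h at 37 °C before the viability read; nearly all actives have a fitted effect of over 30% in size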
In short: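 Cell viability in VM7Luc4E2 cells (endogenous full-length ER-alpha) measured by CellTiter-Fluor fluorescence in the same wells as the luciferase screen. Cells pre-cultured 5 days in charcoal-stripped serum, then treated 22 h with compounds at 15 concentrations plus 10.0nM ICI-182,780.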

[3] = target: Progesterone receptor (Homo sapiens) (UniProt P06401); assay: qHTS assay to identify small molecule agonists of the progesterone receptor (PR) signaling pathway (AID 1346784; calls by dose curve; note: nearly all actives have a fitted effect of over 30% in size)
Sequence of Progesterone receptor (Homo sapiens) (P06401 whole entry, looked up): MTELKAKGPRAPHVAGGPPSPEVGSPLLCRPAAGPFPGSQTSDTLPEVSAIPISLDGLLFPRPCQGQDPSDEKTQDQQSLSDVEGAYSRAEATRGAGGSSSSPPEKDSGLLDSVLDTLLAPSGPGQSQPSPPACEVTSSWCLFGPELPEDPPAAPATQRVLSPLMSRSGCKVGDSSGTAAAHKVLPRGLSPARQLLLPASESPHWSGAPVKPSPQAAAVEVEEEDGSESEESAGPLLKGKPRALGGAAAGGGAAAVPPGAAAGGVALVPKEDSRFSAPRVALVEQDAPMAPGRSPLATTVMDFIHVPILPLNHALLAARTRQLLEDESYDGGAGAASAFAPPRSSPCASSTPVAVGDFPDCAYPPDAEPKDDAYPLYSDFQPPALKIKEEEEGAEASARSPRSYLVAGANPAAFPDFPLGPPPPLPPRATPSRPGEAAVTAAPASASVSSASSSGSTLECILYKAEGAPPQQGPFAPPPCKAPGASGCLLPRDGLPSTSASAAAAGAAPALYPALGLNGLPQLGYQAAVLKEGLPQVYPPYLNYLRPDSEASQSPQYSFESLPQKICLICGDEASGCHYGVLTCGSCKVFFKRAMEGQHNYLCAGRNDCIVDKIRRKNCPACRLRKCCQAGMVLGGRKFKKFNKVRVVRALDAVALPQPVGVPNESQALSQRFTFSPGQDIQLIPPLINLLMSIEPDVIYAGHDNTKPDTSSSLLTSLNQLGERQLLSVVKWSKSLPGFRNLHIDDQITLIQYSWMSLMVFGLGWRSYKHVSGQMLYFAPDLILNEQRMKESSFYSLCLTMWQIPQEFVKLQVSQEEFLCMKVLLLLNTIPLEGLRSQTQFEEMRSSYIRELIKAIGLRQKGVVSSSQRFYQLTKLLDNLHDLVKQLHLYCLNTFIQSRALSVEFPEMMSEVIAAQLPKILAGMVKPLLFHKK
In short: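 Agonist qHTS: compounds pinned onto 3,000 PR-UAS-bla HEK 293T cells per well in charcoal-stripped serum medium, 16hr at 37C, then beta-lactamase activity measured by LiveBLAzer FRET fluorescence after 2 hours at room temperature.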

[4] = target: Progesterone receptor (Homo sapiens) (UniProt P06401); assay: qHTS assay to identify small molecule antagonists of the progesterone receptor (PR) signaling pathway (AID 1346795; active = well fitted inhibition curve with a large enough effect in the signal ratio in the repeat runs, not every such curve was filed as active; the % refers to the signal ratio)
In short: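 Antagonist mode with agonist R5020 at 1 nM final and 16 hr incubation at 37C. Reporter was beta-lactamase driven by UAS in HEK293T (PR-UAS-bla), 2% charcoal-stripped serum; signal from LiveBLAzer FRET substrate, 2 hr at room temperature.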

[5] = qHTS assay to identify small molecule antagonists of the progesterone receptor (PR) signaling pathway - cell viability counter screen (AID 1346798); note: series mostly up to about 92 µM; nearly all actives have a fitted effect of over 50% in size
In short: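 Cytotoxicity read as CellTiter-Glo luminescence (30 min, room temperature) in the same wells as the beta-lactamase readout. HEK293T PR-UAS-bla cells in charcoal-stripped 2% FBS received compound and R5020, then 16 h at 37C, 5% CO2.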

[6] = qHTS assay to identify small molecule agonists of the progesterone receptor (PR) signaling pathway - cell viability counter screen (AID 1346799; calls by dose curve; note: nearly all actives have a fitted effect of over 45% in size)
In short: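 Cytotoxicity measured by CellTiter-Glo luminescence (30 min, RT) in the same wells as the PR beta-lactamase agonist read. Those HEK293T cells had 16 h compound treatment at 37 C in 2% charcoal-stripped FBS medium.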

[7] = qHTS assay to identify small molecule antagonists of the TGF-beta/Smad signaling pathway - cell viability counter screen (AID 1346824); note: nearly all actives have a fitted effect of over 50% in size
In short: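 SBE-bla HEK 293T cells were plated overnight at 37 C, then given compounds in DMSO plus TGF-beta1 (added as 0.25 ng/mL solution) for 5 hr. After the bla read, CellTiter-Glo was added to the same wells and luminescence read after 30 min at room temperature.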

[8] = qHTS assay to identify small molecule agonists of the TGF-beta/Smad signaling pathway - cell viability counter screen (AID 1346829); note: top concentration of the series differs between compounds; nearly all actives have a fitted effect of over 45% in size
In short: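 Same-well cytotoxicity: CellTiter-Glo added after the 2 hr room-temperature beta-lactamase substrate step, luminescence measured 30 min later; cells had 5 hr of compound at 37 C.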

[9] = qHTS assay to identify small molecule agonists of the TGF-beta/Smad signaling pathway (AID 1346859; active = well fitted activation curve with a large enough effect in the signal ratio in the repeat runs, not every such curve was filed as active; the % refers to the signal ratio; note: series mostly up to about 77 µM)
In short: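 Fluorescence (ex 405 nm; em 460 and 530 nm) was read 2 h after LiveBLAzer FRET substrate at RT. The preceding compound treatment of overnight-plated SBE-bla HEK293T cells lasted 5 h at 37 C.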

[10] = Human pregnane X receptor (PXR) small molecule agonists, qHTS cell viability counter screen (AID 1346977); note: nearly all actives have a fitted effect of over 50% in size
In short: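 Same-well viability read: CellTiter-Fluor added after 23 hr compound exposure, fluorescence measured 1 hr later. Cells were PXR-Luc HepG2 seeded at 2,000/well in 5% charcoal-stripped FBS medium, rested 5 hr before dosing at 37 C.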

[11] = Caspase-3/7 induction in HepG2 cells by small molecules, qHTS assay (AID 1346978); note: nearly all actives have a fitted effect of over 15% in size
In short: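 Wild-type HepG2 cells (2,000/well) were settled 5 h at 37 C, 5% CO2, then exposed to compounds in DMSO for 17 h. Caspase-3/7 activity was read by luminescence 30 min after adding Caspase-Glo 3/7 reagent at room temperature.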

[12] = Caspase-3/7 induction in CHO-K1 cells by small molecules, qHTS assay (AID 1346980); note: nearly all actives have a fitted effect of over 15% in size
In short: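 Wild-type cells were seeded at 1,500 per well and settled 5 hr at 37 C, 5% CO2, then exposed to DMSO-dissolved compounds for 17 hr. Caspase-Glo 3/7 reagent was added, and luminescence was read after 30min at room temperature.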

[13] = Caspase-3/7 induction in HepG2 cells by small molecules, qHTS cell viability counter screen (AID 1346981); note: series mostly up to about 92 µM; nearly all actives have a fitted effect of over 30% in size
In short: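 Wild-type HepG2 cells, 2,000/well, settled 5 hr at 37 C, 5% CO2 before compound addition. Viability read by CellTiter-Fluor fluorescence, reagent added after 16 hr compound exposure, then 1 hr at 37C, in the same wells as the caspase read.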

[14] = target: Nuclear receptor subfamily 1 group I member 2 (Homo sapiens) (UniProt O75469); assay: Human pregnane X receptor (PXR) small molecule agonists, qHTS assay (AID 1346982); note: nearly all actives have a fitted effect of over 35% in size; note: potency is the fitted concentration of half-maximal effect
Sequence of Nuclear receptor subfamily 1 group I member 2 (Homo sapiens) (O75469 whole entry, looked up): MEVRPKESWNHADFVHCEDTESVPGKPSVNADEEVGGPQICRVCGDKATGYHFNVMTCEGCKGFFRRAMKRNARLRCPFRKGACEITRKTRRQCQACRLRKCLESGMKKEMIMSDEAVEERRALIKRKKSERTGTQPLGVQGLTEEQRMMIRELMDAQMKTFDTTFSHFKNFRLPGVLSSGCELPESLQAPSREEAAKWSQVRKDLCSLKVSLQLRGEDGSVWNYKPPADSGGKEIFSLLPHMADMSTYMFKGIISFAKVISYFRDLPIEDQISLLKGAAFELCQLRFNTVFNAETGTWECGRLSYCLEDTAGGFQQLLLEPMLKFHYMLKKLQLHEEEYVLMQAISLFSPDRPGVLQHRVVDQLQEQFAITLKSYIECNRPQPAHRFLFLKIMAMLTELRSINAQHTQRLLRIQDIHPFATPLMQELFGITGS
In short: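 PXR-Luc HepG2 reporter cells (CYP3A4-driven luciferase) in 5% charcoal-stripped FBS medium, plated 5 h before compound addition, then treated 24 h at 37C. Luciferase read by ONE-Glo luminescence after 30 min at room temperature.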

[15] = target: Thyrotropin-releasing hormone receptor (Homo sapiens) (UniProt P34981); assay: qHTS assay to identify small molecule antagonists of the thyrotropin-releasing hormone receptor (TRHR) signaling pathway (AID 1346877; active = well fitted inhibition curve with a large enough effect in the repeat runs, not every such curve was filed as active; note: series mostly up to about 51 µM)
Sequence of Thyrotropin-releasing hormone receptor (Homo sapiens) (P34981 whole entry, looked up): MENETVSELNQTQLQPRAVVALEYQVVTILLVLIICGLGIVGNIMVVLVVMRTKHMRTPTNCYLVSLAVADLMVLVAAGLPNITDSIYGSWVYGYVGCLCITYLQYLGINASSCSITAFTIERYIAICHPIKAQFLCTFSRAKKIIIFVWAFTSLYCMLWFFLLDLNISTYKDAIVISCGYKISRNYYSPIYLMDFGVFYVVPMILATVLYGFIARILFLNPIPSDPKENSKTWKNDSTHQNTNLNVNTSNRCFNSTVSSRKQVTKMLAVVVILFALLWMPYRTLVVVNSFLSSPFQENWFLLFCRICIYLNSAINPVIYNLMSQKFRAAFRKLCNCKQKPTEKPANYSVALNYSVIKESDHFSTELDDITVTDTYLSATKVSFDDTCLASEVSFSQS
In short: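 TRHR-expressing HEK293 cells loaded with calcium dye for 2 h at 37 C; compounds pre-incubated 5 min at room temperature before TRH challenge at 1 nM final. Intracellular calcium fluorescence read kinetically for 3 min; 15 concentrations in triplicate.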

[16] = target: Thyrotropin-releasing hormone receptor (Homo sapiens) (UniProt P34981); assay: qHTS assay to identify small molecule agonists of the thyrotropin-releasing hormone receptor (TRHR) signaling pathway (AID 1346891; calls by dose curve; note: series mostly up to about 58 µM)
In short: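 Agonist-mode intracellular calcium readout: kinetic fluorescence over 3 min at 1 s intervals after compound addition to TRHR-HEK293 cells (18 h seeded, 2 h dye-loaded at 37 C). Fifteen concentrations, triplicates.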

[17] = Caspase-3/7 induction in CHO-K1 cells by small molecules, qHTS cell viability counter screen (AID 1346979); note: nearly all actives have a fitted effect of over 35% in size
In short: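 Cytotoxicity counter screen: CellTiter-Fluor added to compound-treated wild-type CHO-K1 cells at 16 h (37C, 5% CO2), fluorescence measured 1 h later; same wells as caspase-3/7 measurement.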

[18] = target: Nuclear receptor subfamily 1 group I member 2 (Rattus norvegicus) (UniProt Q9R1A7); assay: Rat pregnane X receptor (rPXR) activation by small molecules, qHTS assay (AID 1346983); settings: rPXR luciferase reporter cells, One-Glo luminescence, 24 h; active compounds read high; note: nearly all actives have a fitted effect of over 20% in size
Sequence of Nuclear receptor subfamily 1 group I member 2 (Rattus norvegicus) (Q9R1A7 whole entry, looked up): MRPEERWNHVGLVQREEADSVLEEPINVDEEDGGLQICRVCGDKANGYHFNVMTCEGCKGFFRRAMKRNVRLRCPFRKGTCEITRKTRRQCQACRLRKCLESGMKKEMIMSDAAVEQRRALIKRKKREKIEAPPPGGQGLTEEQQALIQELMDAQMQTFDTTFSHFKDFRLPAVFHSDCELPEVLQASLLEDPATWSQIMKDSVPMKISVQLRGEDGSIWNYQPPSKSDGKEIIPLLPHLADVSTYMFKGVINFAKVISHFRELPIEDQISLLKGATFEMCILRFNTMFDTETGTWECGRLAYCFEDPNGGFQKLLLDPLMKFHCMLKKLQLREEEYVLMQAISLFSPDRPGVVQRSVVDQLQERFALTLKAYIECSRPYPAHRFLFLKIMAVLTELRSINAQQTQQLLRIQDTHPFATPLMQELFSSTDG
In short: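 Cell-based rPXR luciferase reporter assay, 2,000 cells per well, rested 5hr at 37 C before compound addition in DMSO, then 24 hr at 37 C. One-Glo reagent was added and luminescence read after 30 min at room temperature.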

[19] = target: Nuclear receptor subfamily 1 group I member 2 (Homo sapiens) (UniProt O75469); assay: CYP3A4 induction through human pregnane X receptor (PXR) by small molecules, qHTS assay (AID 1346984); note: nearly all actives have a fitted effect of over 40% in size
In short: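 DPX-2 HepG2 cells carrying a PXR response element and CYP3A4-promoter luciferase construct, treated with compounds 24 hr at 37C. Then P450-Glo CYP3A4 Luciferin-IPA substrate (3uM final) for 3 hr at 37C, One-Glo added, luminescence read.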

[20] = target: Nuclear receptor subfamily 1 group I member 2 (Homo sapiens) (UniProt O75469); assay: Human pregnane X receptor (PXR) activation by small molecules, qHTS assay (AID 1346985); note: nearly all actives have a fitted effect of over 40% in size
In short: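 DPX-2 cells (HepG2 co-transfected with a PXR response element and a CYP3A4-promoter luciferase construct) were seeded at 2,000 per well, rested 5 hr at 37C, then exposed to DMSO-dissolved compounds for 24 hr. Activation was read as luciferase luminescence.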
% is set by controls: 0 for no effect and ±100 for the full control effect.

CC(=O)OC(C)OC(=O)C(C)c1ccc(-c2ccccc2)c(F)c1 (centres undefined)
inactive: outcome [1] | Potency [2] | Potency [3] | Potency [4] | Potency [5] | Potency [6] | outcome [7] | outcome [8] | outcome [9] | Potency [10] | Potency [11] | outcome [12] | Potency [13] | Potency [14]

C=COCCOCCOCCOC=C
inactive: outcome [1] | Potency [2] | Potency [3] | Potency [4] | Potency [5] | Potency [6] | outcome [7] | outcome [8] | outcome [15] | outcome [16] | Potency [10] | Potency [11] | Potency [17] | outcome [12] | Potency [13] | Potency [14]

N[C@@H](CCC(=O)N[C@@H](CS)C(=O)NCC(=O)O)C(=O)O
inactive: activity change, negative = inhibition [1] 6.72% [at 19 µM] | activity change, negative = cytotoxicity [2] 5.49% [at 19 µM] | activation [3] -0.471% [at 19 µM] | activity change, negative = inhibition [4] 1.1% [at 18.9 µM] | activity change, negative = cytotoxicity [5] 2.33% [at 18.9 µM] | activity change, negative = cytotoxicity [6] 3.29% [at 19 µM] | viability change, negative = cytotoxic [7] 18.5% [at 15.8 µM] | activity change, negative = cytotoxicity [8] 1.41% [at 15.8 µM] | activation [9] 1.79% [at 15.8 µM] | caspase activation [11] -1.46% [at 19 µM] | activity change, negative = cytotoxicity [17] 5.61% [at 19 µM] | caspase-3/7 activation [12] -0.229% [at 19 µM] | max activation [18] 3.38%

O=C(CS(=O)Cc1ccco1)NC/C=C\COc1cc(CN2CCCCC2)ccn1 (centres undefined)
inactive: outcome [1] | Potency [2] | Potency [3] | Potency [4] | Potency [5] | Potency [6] | outcome [7] | outcome [8] | outcome [9] | outcome [15] | outcome [16] | Potency [10] | Potency [11] | Potency [17] | Potency [13] | Potency [14] | max activation [18] -0.727% | Potency [19] | Potency [20]

CCCCOC(=O)c1ccccc1
inactive: outcome [1] | Potency [2] | Potency [3] | Potency [4] | Potency [5] | Potency [6] | outcome [7] | outcome [8] | outcome [9] | outcome [15] | outcome [16] | Potency [10] | Potency [11] | Potency [17] | Potency [13] | Potency [14]

COc1cc2c(cc1OC)[C@@H]1CC(=O)[C@@H](CC(C)C)CN1CC2
inactive: outcome [1] | Potency [2] | Potency [3] | Potency [4] | Potency [5] | Potency [6] | outcome [7] | outcome [8] | outcome [9] | outcome [15] | outcome [16] | Potency [10] | Potency [17] | outcome [12]

COc1ccc(OC)c(Cl)c1
inactive: outcome [1] | Potency [2] | Potency [3] | Potency [4] | Potency [5] | Potency [6] | outcome [7] | outcome [8] | outcome [9] | outcome [15] | outcome [16] | Potency [10] | Potency [11] | Potency [17] | Potency [13] | Potency [14]

Cc1cccc(C)c1NC(=O)c1ccccc1C(=O)O
inactive: outcome [1] | Potency [2] | Potency [3] | Potency [4] | Potency [5] | Potency [6] | outcome [7] | outcome [8] | outcome [9] | outcome [15] | outcome [16] | Potency [11] | outcome [12] | Potency [13] | Potency [14] | max activation [18] -1.88% | Potency [19] | Potency [20]

BrCCCCCBr
inactive: outcome [1] | Potency [2] | Potency [3] | Potency [4] | Potency [5] | Potency [6] | outcome [7] | outcome [8] | outcome [9] | outcome [15] | outcome [16] | Potency [10] | Potency [11] | Potency [17] | Potency [14]

CC(=O)/C=C/C1C(C)=CCC(C)C1(C)C (centres undefined)
inactive: outcome [1] | Potency [2] | Potency [3] | Potency [4] | Potency [5] | Potency [6] | outcome [7] | outcome [8] | outcome [9] | Potency [11] | Potency [17] | Potency [13]
active: Potency [14] 19.3 µM

CC(C)(C)c1nnc(NS(=O)(=O)c2ccc(N)cc2)s1
inactive: outcome [1] | Potency [2] | Potency [3] | Potency [4] | Potency [5] | Potency [6] | outcome [7] | outcome [8] | outcome [9] | Potency [10] | Potency [11] | Potency [17] | outcome [12] | Potency [14]

NS(=O)(=O)c1ccc(NC(=O)CCC(=O)O)cc1
inactive: outcome [1] | Potency [2] | Potency [3] | Potency [4] | Potency [5] | Potency [6] | outcome [7] | outcome [8] | outcome [9] | Potency [11] | Potency [17] | Potency [13] | Potency [14] | max activation [18] -2.26% | Potency [19] | Potency [20]

CCCCOCCOC(=O)COc1nc(Cl)c(Cl)cc1Cl
inactive: outcome [1] | Potency [2] | Potency [3] | Potency [4] | Potency [5] | Potency [6] | outcome [7] | outcome [8] | outcome [9] | outcome [15] | Potency [10] | Potency [11] | Potency [17] | outcome [12] | Potency [13]

CC(=O)N[C@@H](CCC(=O)O)C(=O)O
inactive: outcome [1] | Potency [2] | Potency [3] | Potency [4] | Potency [5] | Potency [6] | outcome [7] | outcome [8] | outcome [9] | outcome [15] | outcome [16] | Potency [10] | Potency [11] | Potency [17] | Potency [13] | Potency [14] | max activation [18] -1.49% | Potency [19] | Potency [20]

CCCCCCN
inactive: outcome [1] | Potency [2] | Potency [3] | Potency [4] | Potency [5] | Potency [6] | outcome [7] | outcome [8] | outcome [9] | outcome [15] | outcome [16] | Potency [11] | Potency [17] | outcome [12] | Potency [13] | Potency [14]
